# PubChem BioAssay (NCI)
# About 79,000 compounds went through this panel and 15% of them were active in at least one assay; those are over-represented in the sample as a whole. A number with no mark means an inactive call. Activity calls are given as the source filed them. Rule as the data show it: active = growth inhibition above about 70%; inactive = the rest.
# Legend:
# [1] = NCI Yeast Anticancer Drug Screen. Data for the rad52 strain (AID 147);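 also: 0% = growth of vehicle-treated control cultures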; conditions: S. cerevisiae rad52 mutant growth inhibition, active compounds read high
# Outline: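 Here a repair-compromised yeast strain receives each compound; its growth is then quantified and normalised to vehicle-only controls.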
# [2] = NCI Yeast Anticancer Drug Screen. Data for the wt1 strain (AID 149);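 also: 0% = growth of vehicle-treated wt1 cultures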; conditions: S. cerevisiae wt1 strain (SPY 50644) growth inhibition, active compounds read high
# Outline: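 Using yeast strain wt1, compound-induced growth inhibition was determined against vehicle-treated cultures.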
# [3] = NCI Yeast Anticancer Drug Screen. Data for the rad50EPP+ strain (AID 151);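 also: 0% = growth of vehicle-treated control cultures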; conditions: S. cerevisiae rad50 mutant strain, active compounds read high
# Outline: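 Read-out is yeast growth inhibition relative to vehicle; cells used were the rad50EPP+ strain.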
# [4] = NCI Yeast Anticancer Drug Screen. Data for the rad50 strain (AID 155);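 also: 0% = growth of vehicle-only cultures of the same strain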; conditions: S. cerevisiae rad50 strain growth inhibition, active compounds read high
# Outline: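 Relative growth inhibition (compound vs vehicle) was measured in yeast with a defined repair-gene alteration.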
# [5] = NCI Yeast Anticancer Drug Screen. Data for the mec2-1 strain (AID 157); conditions: S. cerevisiae mec2-1 strain, active compounds read high
# Outline: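 Using mec2-1 yeast: add compound, measure growth, express inhibition versus vehicle-treated cultures.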
# [6] = NCI Yeast Anticancer Drug Screen. Data for the rad14 strain (AID 159);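 also: 0% = growth of vehicle-treated control cultures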; conditions: S. cerevisiae rad14 strain growth inhibition, active compounds read high
# Outline: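 Screen for anticancer potential: a yeast strain altered in DNA damage repair is grown with compound, and reduced growth is quantified against vehicle controls.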
# [7] = NCI Yeast Anticancer Drug Screen. Data for the sgs1 mgt1 strain (AID 161);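 also: 0% = growth of cultures given vehicle only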; conditions: S. cerevisiae sgs1 mgt1 strain, active compounds read high
# Outline: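 This yeast growth screen uses a strain with defined DNA-repair lesions; compound-treated growth is compared with vehicle-treated growth.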
# [8] = NCI Yeast Anticancer Drug Screen. Data for the cln2 rad14 strain (AID 165);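 also: 0% = growth equal to vehicle treated cultures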; conditions: S. cerevisiae cln2 rad14 strain, active compounds read high
# Outline: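 Yeast strain cln2 rad14, bearing defects in cell cycle control and DNA repair, serves as the test system; values reflect growth inhibition compared with vehicle.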
# [9] = NCI Yeast Anticancer Drug Screen. Data for the bub3 strain (AID 167); conditions: S. cerevisiae bub3 mutant strain, active compounds read high
# Outline: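 Screening used yeast with an engineered genetic alteration affecting cell cycle control. Compound-exposed cultures were compared with vehicle cultures, and reduced growth was taken as inhibition.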
# [10] = NCI Yeast Anticancer Drug Screen. Data for the wt2 strain (AID 169);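 also: 0% = growth of vehicle-treated yeast cultures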; conditions: S. cerevisiae wt2 strain growth inhibition, active compounds read high
# Outline: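 Treated yeast vs. vehicle-treated yeast: growth inhibition determined.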
# [11] = NCI Yeast Anticancer Drug Screen. Data for the mlh1 strain (AID 171);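 also: 0% = growth of vehicle-treated control cultures of the same strain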; conditions: S. cerevisiae mlh1 strain growth inhibition, active compounds read high
# Outline: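 A yeast strain with a defined genetic lesion serves as the test organism. Cultures receive compound or vehicle, and growth is measured.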
# [12] = NCI Yeast Anticancer Drug Screen. Data for the sgs1 strain (AID 173);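 also: 0% = growth of vehicle-only control cultures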; conditions: S. cerevisiae sgs1 mutant, active compounds read high
# Outline: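 A genetically defined yeast mutant is incubated with the test compound, and its growth is compared to that of the same strain given vehicle.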
# [13] = NCI Yeast Anticancer Drug Screen. Data for the mlh1 rad18 strain (AID 175); conditions: S. cerevisiae mlh1 rad18 strain growth inhibition, active compounds read high
# Outline: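 Steps: expose repair-defective yeast to compound; measure growth; express inhibition against vehicle-treated controls.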
# [14] = NCI Yeast Anticancer Drug Screen. Data for the rad18 strain (AID 177); conditions: S. cerevisiae rad18 mutant growth inhibition, active compounds read high
# Outline: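 Measured value is growth inhibition of a yeast strain bearing a DNA repair alteration, referenced to vehicle-treated cells.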
# [15] = NCI Yeast Anticancer Drug Screen. Data for the CLN2oe strain (AID 163);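 also: 0% = growth of vehicle-only control cultures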; conditions: S. cerevisiae CLN2oe strain, active compounds read high
# Outline: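 Whole-cell yeast growth assay. A strain engineered for altered cell-cycle control received compound, and inhibition relative to vehicle-treated cultures was recorded.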
# [16] = at 5.0 µM (retest, dose inferred, filed as 0.5)
# [17] = at 50.0 µM (retest, dose inferred, filed as 5.0)
smiles,measurement,setting,value
O=C(CCCN1CCC(Nc2ccc(F)cc2)(c2nnnn2C2CCCCC2)CC1)c1ccc(F)cc1,growth inhibition,[1]; at 1.2 µM,14%
same,growth inhibition,[1]; at 3.7 µM,2%
same,growth inhibition,[1]; at 11.0 µM,19%
same,growth inhibition,[1]; at 33.0 µM,24%
same,growth inhibition,[1]; at 100.0 µM,98% (active)
same,growth inhibition,[2]; at 1.2 µM,-81%
same,growth inhibition,[2]; at 3.7 µM,-5%
same,growth inhibition,[2]; at 11.0 µM,-11%
same,growth inhibition,[2]; at 33.0 µM,-11%
same,growth inhibition,[2]; at 100.0 µM,89% (active)
same,growth inhibition,[3]; at 1.2 µM,0%
same,growth inhibition,[3]; at 3.7 µM,0%
same,growth inhibition,[3]; at 11.0 µM,1%
same,growth inhibition,[3]; at 33.0 µM,4%
same,growth inhibition,[3]; at 100.0 µM,25%
same,growth inhibition,[4]; at 1.2 µM,-5%
same,growth inhibition,[4]; at 3.7 µM,-7%
same,growth inhibition,[4]; [16],1%
same,growth inhibition,[4]; at 11.0 µM,-9%
same,growth inhibition,[4]; at 33.0 µM,-5%
same,growth inhibition,[4]; [17],37%
same,growth inhibition,[4]; at 50.0 µM,11.7%
same,growth inhibition,[4]; at 100.0 µM,97% (active)
same,growth inhibition,[5]; at 1.2 µM,-7%
same,growth inhibition,[5]; at 3.7 µM,-8%
same,growth inhibition,[5]; [16],3%
same,growth inhibition,[5]; at 11.0 µM,-17%
same,growth inhibition,[5]; at 33.0 µM,-5%
same,growth inhibition,[5]; [17],12%
same,growth inhibition,[5]; at 50.0 µM,27.1%
same,growth inhibition,[5]; at 100.0 µM,99% (active)
same,growth inhibition,[6]; at 1.2 µM,-5%
same,growth inhibition,[6]; at 3.7 µM,-8%
same,growth inhibition,[6]; at 11.0 µM,-10%
same,growth inhibition,[6]; at 33.0 µM,9%
same,growth inhibition,[6]; at 100.0 µM,85% (active)
same,growth inhibition,[7]; [16],-4%
same,growth inhibition,[7]; [17],31%
same,growth inhibition,[7]; at 50.0 µM,50.3%
same,growth inhibition,[8]; [16],65%
same,growth inhibition,[8]; [17],50%
same,growth inhibition,[8]; at 50.0 µM,35.7%
same,growth inhibition,[9]; at 1.2 µM,-2%
same,growth inhibition,[9]; at 3.7 µM,-4%
same,growth inhibition,[9]; [16],-13%
same,growth inhibition,[9]; at 11.0 µM,-6%
same,growth inhibition,[9]; at 33.0 µM,22%
same,growth inhibition,[9]; [17],80% (active)
same,growth inhibition,[9]; at 50.0 µM,32.9%
same,growth inhibition,[9]; at 100.0 µM,99% (active)
same,growth inhibition,[10]; at 1.2 µM,-6%
same,growth inhibition,[10]; at 3.7 µM,-6%
same,growth inhibition,[10]; at 11.0 µM,-9%
same,growth inhibition,[10]; at 33.0 µM,-1%
same,growth inhibition,[10]; at 100.0 µM,99% (active)
same,growth inhibition,[11]; at 1.2 µM,-3%
same,growth inhibition,[11]; at 3.7 µM,-6%
same,growth inhibition,[11]; at 11.0 µM,-8%
same,growth inhibition,[11]; at 33.0 µM,-6%
same,growth inhibition,[11]; at 100.0 µM,98% (active)
same,growth inhibition,[12]; at 1.2 µM,-1%
same,growth inhibition,[12]; at 3.7 µM,-1%
same,growth inhibition,[12]; at 11.0 µM,-4%
same,growth inhibition,[12]; at 33.0 µM,7%
same,growth inhibition,[12]; at 100.0 µM,98% (active)
same,growth inhibition,[13]; [16],-3%
same,growth inhibition,[13]; [17],41%
same,growth inhibition,[13]; at 50.0 µM,77.8% (active)
same,growth inhibition,[14]; at 1.2 µM,3%
same,growth inhibition,[14]; at 3.7 µM,0%
same,growth inhibition,[14]; at 11.0 µM,14%
same,growth inhibition,[14]; at 33.0 µM,17%
same,growth inhibition,[14]; at 100.0 µM,99% (active)
COc1ccc2nc3cccc([N+](=O)[O-])c3c(NCCNCCN(C)C)c2c1,growth inhibition,[1]; at 1.2 µM,-4%
same,growth inhibition,[1]; at 3.7 µM,-3%
same,growth inhibition,[1]; at 11.0 µM,-6%
same,growth inhibition,[1]; at 33.0 µM,-4%
same,growth inhibition,[1]; at 100.0 µM,2%
same,growth inhibition,[2]; at 1.2 µM,-3%
same,growth inhibition,[2]; at 3.7 µM,-2%
same,growth inhibition,[2]; at 11.0 µM,-2%
same,growth inhibition,[2]; at 33.0 µM,-1%
same,growth inhibition,[2]; at 100.0 µM,3%
same,growth inhibition,[3]; at 1.2 µM,-4%
same,growth inhibition,[3]; at 3.7 µM,0%
same,growth inhibition,[3]; at 11.0 µM,0%
same,growth inhibition,[3]; at 33.0 µM,-4%
same,growth inhibition,[3]; at 100.0 µM,3%
same,growth inhibition,[4]; at 1.2 µM,-4%
same,growth inhibition,[4]; at 3.7 µM,-5%
same,growth inhibition,[4]; [16],29%
same,growth inhibition,[4]; at 11.0 µM,-12%
same,growth inhibition,[4]; at 33.0 µM,-4%
same,growth inhibition,[4]; [17],97% (active)
same,growth inhibition,[4]; at 50.0 µM,74.7% (active)
same,growth inhibition,[4]; at 100.0 µM,1%
same,growth inhibition,[5]; at 1.2 µM,2%
same,growth inhibition,[5]; at 3.7 µM,-1%
same,growth inhibition,[5]; [16],5%
same,growth inhibition,[5]; at 11.0 µM,2%
same,growth inhibition,[5]; at 33.0 µM,-1%
same,growth inhibition,[5]; [17],97% (active)
same,growth inhibition,[5]; at 50.0 µM,73% (active)
same,growth inhibition,[5]; at 100.0 µM,8%
same,growth inhibition,[6]; at 1.2 µM,-2%
same,growth inhibition,[6]; at 3.7 µM,-2%
same,growth inhibition,[6]; at 11.0 µM,0%
same,growth inhibition,[6]; at 33.0 µM,1%
same,growth inhibition,[6]; at 100.0 µM,4%
same,growth inhibition,[7]; [16],72% (active)
same,growth inhibition,[7]; [17],93% (active)
same,growth inhibition,[7]; at 50.0 µM,68.2%
same,growth inhibition,[15]; at 1.2 µM,-1%
same,growth inhibition,[15]; at 3.7 µM,-2%
same,growth inhibition,[15]; at 11.0 µM,-11%
same,growth inhibition,[15]; at 33.0 µM,3%
same,growth inhibition,[15]; at 100.0 µM,12%
same,growth inhibition,[8]; [16],32%
same,growth inhibition,[8]; [17],99% (active)
same,growth inhibition,[8]; at 50.0 µM,77.7% (active)
same,growth inhibition,[9]; at 1.2 µM,-5%
same,growth inhibition,[9]; at 3.7 µM,4%
same,growth inhibition,[9]; [16],-33%
same,growth inhibition,[9]; at 11.0 µM,3%
same,growth inhibition,[9]; at 33.0 µM,-5%
same,growth inhibition,[9]; [17],50%
same,growth inhibition,[9]; at 50.0 µM,-5.3%
same,growth inhibition,[9]; at 100.0 µM,-5%
same,growth inhibition,[10]; at 1.2 µM,-2%
same,growth inhibition,[10]; at 3.7 µM,-4%
same,growth inhibition,[10]; at 11.0 µM,-3%
same,growth inhibition,[10]; at 33.0 µM,-3%
same,growth inhibition,[10]; at 100.0 µM,1%
same,growth inhibition,[11]; at 1.2 µM,-4%
same,growth inhibition,[11]; at 3.7 µM,-4%
same,growth inhibition,[11]; at 11.0 µM,-1%
same,growth inhibition,[11]; at 33.0 µM,-3%
same,growth inhibition,[11]; at 100.0 µM,3%
same,growth inhibition,[12]; at 1.2 µM,-1%
same,growth inhibition,[12]; at 3.7 µM,-1%
same,growth inhibition,[12]; at 11.0 µM,0%
same,growth inhibition,[12]; at 33.0 µM,-1%
same,growth inhibition,[12]; at 100.0 µM,2%
same,growth inhibition,[13]; [16],55%
same,growth inhibition,[13]; [17],96% (active)
same,growth inhibition,[13]; at 50.0 µM,66.5%
same,growth inhibition,[14]; at 1.2 µM,-5%
same,growth inhibition,[14]; at 3.7 µM,-3%
same,growth inhibition,[14]; at 11.0 µM,-4%
same,growth inhibition,[14]; at 33.0 µM,3%
same,growth inhibition,[14]; at 100.0 µM,6%
